# Source: PubChem
# Peg3 prom inh-1 = Peg3 promoter activity inhibition; actives 1.7% (n = 360,000); inhibition, % at 20 µM; HeLa PEG-Prom luciferase reporter, luminescence, overnight;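 active means inhibition of at least 50% at 20 µM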
# CF NFkB block = blocks PAF-induced NF-kB reporter in cystic fibrosis cells; inhibition, % at 5 µM; KKLEB NF-kB-GFP reporter, GFP fluorescence overnight; actives 0.86% (n = 360,000);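 active means at least 50% inhibition at 5 µM, scaled per plate between neutral and stimulator controls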;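 further: PAF is a Pseudomonas aeruginosa culture filtrate used as stimulus; plate controls were PAF-stimulated DMSO wells for no effect and unstimulated DMSO wells for full effect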
# TWEAK-Fn14 inh = blocks TWEAK-Fn14 interaction in a reporter cell assay. AID 1159606. actives 2% (n = 360,000). TWEAK-stimulated Fn14 reporter cells, luciferase luminescence, 8 h. inhibition, % at 10 µM; in the data active means inhibition above about 50%
# TROY NFkB inh = inhibitors of TROY-dependent NF-kB signaling | Q293 LMP1-TROYcd NF-kB luciferase reporter, 4 h | inhibition, % at 10 µM | actives 0.98% (n = 360,000) | AID 1347056;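 active means compounds whose plate-normalised and pattern-corrected inhibition of the luciferase reporter signal at the single screening dose is 50% or more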
# HIF-2a block = HIF-2a inhibition; 786-0 RCC cells HIF-2a reporter, luciferase luminescence, overnight; inhibition, % at 18.8 µM; actives 0.72% (n = 360,000);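 active means inhibition of the luminescence signal of 40% or more relative to plate controls, in a single-dose primary screen at 18.75 µM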
# KKLEB cytotox = counter-screen for CF NF-kB inhibitors: cytotoxicity. AID 602141. activity change (cytotoxicity), % at 5 µM. actives 0.36% (n = 360,000). KKLEB CF airway cells viability, ATPlite luminescence, overnight; active compounds read low; cells stimulated with P. aeruginosa culture filtrate;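 active means corrected activity change at or below -50% at 5 µM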
# Peg3 prom inh-2 = Peg3 promoter inhibition confirmation. shares compounds with Peg3 prom inh-1. HeLa PEG-Prom luciferase reporter, luminescence, overnight. inhibition, % at 20 µM. actives 84% (n = 1,300);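 active means at 20 µM dose, 40% or more inhibition averaged across four replicates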
# * = called active by the depositor; . = no result shown. This is a sample that favours compounds with a hit; in the whole collection about 4% have one here.
SMILES,Peg3 prom inh-1,CF NFkB block,TWEAK-Fn14 inh,TROY NFkB inh,HIF-2a block,KKLEB cytotox,others
CC(O)C1C=CC=CC(=O)OC2CC3OC4C5OC5(C)CCC4(COC(=O)C4OC4(C)C(O)CO1)C2(C)C31CO1 (stereo not given),97*,83*,99*,85*,66*,-22,
N#CC(C#N)=Cc1ccc(-c2ccccc2F)o1,-32,-58,70*,11,-7,14,
C[C@@H]1CN([C@H](C)CO)C(=O)CCCn2nncc2CO[C@H]1CN(C)C(=O)Oc1ccccc1,-5,6,0,1,4,-8,
COc1ccc(-n2nnnc2C(c2cccc3ccccc23)N2CCC3(CC2)C(=O)NCN3c2ccccc2)cc1 (stereo not given),15,7,53*,10,15,-25,
COC(=O)[C@]12OC[C@]34C([C@@H](O)[C@@H]1O)[C@]1(C)CC(=O)C(O)=C(C)[C@@H]1C[C@H]3OC(=O)[C@H](O)[C@@H]24 (stereo not given in full),28,29,95*,79*,45*,0,
N[C@H](CO)Cc1ccccc1,-26,-4,6,9,12,5,
CC[n+]1c(/C=C/C=C/c2ccc(N(C)C)cc2)sc2ccccc21,65*,-26,56*,52*,-19,18,
CC(C)(C)n1nnnc1C(CCc1ccccc1)N1CCC(n2c(=O)[nH]c3ccccc32)CC1 (stereo not given),84*,-19,22,39,-27,-5,Peg3 prom inh-2=82*
c1cnc(OCCN2CC2)cn1,-8,-8,-14,-7,8,4,
O=C1NC(=S)N(c2ccccc2F)C(=O)/C1=C\c1cccs1,102*,12,29,17,84*,4,Peg3 prom inh-2=83*
Cc1cc(C)cc(N2C(=O)NC(=O)/C(=C\C=C\c3ccco3)C2=O)c1,67*,47,9,5,40*,-29,
OC[C@H]1O[C@@H](n2cnc3cc(Cl)c(Cl)cc32)[C@H](O)[C@@H]1O,-7,20,27,24,2,12,
NC(=O)c1ccc(N)nc1,8,78*,-4,4,3,-91*,
O=Cc1cn(Cc2cccc(F)c2)c2ccccc12,85*,11,15,18,12,4,Peg3 prom inh-2=65*
CN(CC#CCN1CCCC1)C(=O)c1cccc(Cl)c1,-14,2,6,-15,9,4,
Cc1cc(C)c(N=Cc2c(O)[nH]c(=O)[nH]c2=O)c(C)c1,51*,14,-7,-1,8,-14,
CC1(C)NC(=S)C(C)(C)N1N=O,-5,12,27,-12,7,-6,
O=C1NC(=O)C(=Cc2c(Cl)cccc2Cl)C(=O)N1,15,59*,10,19,26,-38,
COc1cc(/C=N/n2cnnc2)ccc1OC(=O)N(C)C,5,2,8,10,7,20,
Nc1ccc(S(=O)(=O)N2CC3CC(C2)c2cccc(=O)n2C3)cc1 (stereo not given),-1,-11,-6,2,3,0,
O=Cc1cn(Cc2ccc(Br)cc2)c2ccccc12,77*,13,13,35,13,8,Peg3 prom inh-2=74*
Clc1ccc(COC(Cn2ccnc2)c2ccc(Cl)cc2Cl)cc1 (stereo not given),9,29,-16,10,15,-14,
Cc1nn(C)cc1/C=C1/CC2C3CC=C4CC(O)CCC4(C)C3CCC2(C)C1=O (stereo not given),8,18,-16,9,32,-2,
O=c1[nH]c(O)c(C=Nc2cccc(F)c2)c(=O)[nH]1,16,8,10,14,8,-17,
CCC(c1nnnn1-c1ccc2c(c1)OCCO2)N1CCC(n2c(=O)[nH]c3ccccc32)CC1 (stereo not given),79*,79*,29,30,-1,-76*,Peg3 prom inh-2=80*
SMILES,Peg3 prom inh-1,CF NFkB block,TWEAK-Fn14 inh,TROY NFkB inh,HIF-2a block,KKLEB cytotox,others
O=C(Cc1ccccc1)N1CCN(Cc2ccc(Cl)cc2)CC1,23,0,1,8,22,-6,
CCCCCc1nc2ccccc2c(=O)n1-c1ccccc1[N+](=O)[O-],24,-2,-11,3,18,-26,
CN1C(=O)CN=C(c2ccc[nH]2)c2cc(Cl)ccc21 (tested in a mixture with another compound),-8,-28,19,-16,-6,4,
N/C(=N\N=C/c1ccc(-c2ccc(O)c(C(=O)O)c2)o1)N[N+](=O)[O-],0,0,8,7,15,9,
O=C1NCN(c2ccccc2)C12CCN(C(c1ccccc1OC(F)(F)F)c1nnnn1Cc1ccccc1)CC2 (stereo not given),91*,39,48,21,-10,-26,
O=C1NC(=S)NC(=O)C1=Cc1cccc2cc3ccccc3cc12,107*,95*,0,-28,-13,-36,Peg3 prom inh-2=100*
Cc1ccc(N2C(=O)NC(=O)/C(=C/C=C/c3ccco3)C2=O)cc1,86*,81*,18,3,64*,-20,Peg3 prom inh-2=35
Cn1cccc1/C=C1/C(=O)NC(=S)N(Cc2ccc(F)cc2)C1=O,106*,33,3,6,27,-3,Peg3 prom inh-2=63*
COc1ccc(NC(c2ccccc2)P(=O)(Oc2ccccc2)Oc2ccccc2)cc1 (stereo not given),-9,-1,-18,-25,5,4,
COc1ccc2c3c1OC1C(=O)CC[C@@]4(O)[C@@H](C2)N(C)CC[C@]314 (stereo not given in full),50*,32,0,-16,-2,-5,
CCCCn1nnnc1C(c1cccc(OC)c1OC)N1CCC2(CC1)C(=O)NCN2c1ccccc1 (stereo not given),28,5,34,17,19,-2,
CCN(CC)c1ccc(/C=C/[N+](=O)[O-])cc1,7,-11,-6,-5,-3,-14,
COCc1cc(OC(=O)N(C)C)nc2c1c(C)nn2C,5,-4,-10,57*,8,-1,
CN(C)c1ccc(/C=C/C=C/c2sc3ccccc3[n+]2C)cc1,29,22,41,20,0,-9,
CN1CCc2cc3c(c4c2C1Cc1ccccc1-4)OCO3 (stereo not given),71*,-172,6,-18,39,7,Peg3 prom inh-2=27
CN1CCN(c2nc3ccccc3c(=O)n2-c2ccccc2)CC1,6,7,10,-3,2,2,
O=C(O)[C@@H]1C[C@H]1[C@@H](NP(=O)(c1ccccc1)c1ccccc1)c1ccccc1,-16,0,13,1,5,-11,
